{
  "source": "PubChem BioAssay (Tox21)",
  "note": "Results filed as inconclusive are left out. Values without a mark were called inactive. Calls of active or inactive are those of the source. Calls follow the shape of the dose curve; as a rule, active = well fitted cell-killing curve with a large enough effect in the repeat runs; inconclusive = weak or mixed curves, or effect the other way; inactive = flat fitted curve, though single readings scatter. % is scaled to controls: 0 for no effect and ±100 for the full control effect; potency is read from the fitted curve at half-maximal effect.",
  "data": [
    {"test": "qHTS assay to identify small molecule antagonists of the constitutive androstane receptor (CAR) signaling pathway - cell viability counter screen (AID 1224837); also: nearly all actives have a fitted effect of over 45% in size", "conditions": "HepG2-CYP2B6-hCAR viability, CellTiter-Fluor, 23 h, co-treated with 50 nM CITCO; series mostly up to 92.4 µM; activity change, negative = cytotoxicity: at the top concentration", "description": "National Center for Advancing Translational Sciences [NCATS]\nNIH Chemical Genomics Center [NCGC]\nU.S. Environmental Protection Agency [EPA]\nNational Institutes of Environmental Health Sciences [NIEHS]\nNational Toxicology Program [NTP]\nU.S. Food and Drug Administration [FDA]\nThe constitutive androstane receptor (CAR) is a nuclear receptor which regulates multiple drug metabolizing enzymes (DMEs) and transporters. Activating CAR will generally increase the transcription and subsequent translation of CYP2B6 and CYP3A4. These two DMEs represent about 50% of the drug metabolizing potential in the body. When CAR is deactivated, the metabolizing potential in the body will decrease, subsequently increasing the toxicity in the body or lowering the therapeutic potential of a pro-drug. Recently, there have also been studies performed indicating CARs role in energy metabolism and cancer therapy. Therefore, inhibiting CARs activity could have a potential effect on diabetes and cancer. Identifying environmental toxins and compounds which modulate CAR, through the use of the Tox21 10K compound collection, will be an important step in determining the toxicity and potential therapeutic effects these factors will have on the human body. To differentiate true CAR antagonists from cytotoxic substances, the assay is multiplexed with a cell viability assay.\nTox21 Assay Protocol Summary:\nA double-stable (hCAR and CYP2B6-2.2kb) transfected cell line, derived from human hepatoma (HepG2) cells, was utilized for the duration of the quantitative high-throughput screens. The HepG2-CYP2B6-hCAR cells were dispensed at 2500 cells/4 uL/well in 1536-well white solid bottom plates using a Multidrop Combi. After the assay plates were incubated at 37 C/5% CO2 for 4 hrs, 23 nL of compounds at 15 concentrations (from 5-48 columns) or positive control (from 1 to 4 columns) were transferred to the assay plates using a Pintool station. One uL of CITCO (final concentration = 50 nM) was added, using a Flying Reagent Dispenser, inside each well. After a 23 hr incubation period at 37 C/5% CO2, 1 uL of CellTiter-Fluor reagent was added into each well of the assay plates using a Flying Reagent Dispenser. The fluorescence intensity in the plates was then measured using a ViewLux plate reader.", "values": [
      {"compound": "CCN(CC)CC(=O)Nc1c(C)cccc1C(=O)OC", "activity change, negative = cytotoxicity": "-0.96% [at 42.5 µM]"},
      {"compound": "COc1cc(S(=O)(=O)Nc2ccccc2)c(OC)cc1N", "activity change, negative = cytotoxicity": "-2.14%"},
      {"compound": "CCCc1nc2c(C)cc(-c3nc4ccccc4n3C)cc2n1Cc1ccc(-c2ccccc2C(=O)O)cc1", "activity change, negative = cytotoxicity": "-6.12% [at 42.5 µM]"},
      {"compound": "CC(CCc1ccc(O)cc1)NCCc1ccc(O)c(O)c1", "note": "(stereo not given)", "activity change, negative = cytotoxicity": "0.817% [at 42.5 µM]"},
      {"compound": "c1ccc2sc(SSc3nc4ccccc4s3)nc2c1", "activity change, negative = cytotoxicity": "11.8% [at 19 µM]"},
      {"compound": "Oc1ccc2c(c1)Cc1ccccc1-2", "activity change, negative = cytotoxicity": "-1.42%"},
      {"compound": "Cc1cn([C@H]2C[C@H](F)[C@@H](CO)O2)c(=O)[nH]c1=O", "activity change, negative = cytotoxicity": "8.38% [at 42.5 µM]"},
      {"compound": "C=CC(=O)NC(C)C", "activity change, negative = cytotoxicity": "2.86%"},
      {"compound": "O=c1[nH][nH]c(=O)c2cc([N+](=O)[O-])ccc12", "activity change, negative = cytotoxicity": "-5.42%"},
      {"compound": "O=C(O)CCS", "activity change, negative = cytotoxicity": "6.95%"},
      {"compound": "CC(CO)(CO)C(=O)O", "activity change, negative = cytotoxicity": "0.904%"},
      {"compound": "Cc1cccc(C)c1NC(=O)c1cc(S(N)(=O)=O)c(Cl)cc1O", "activity change, negative = cytotoxicity": "1.19% [at 42.5 µM]"},
      {"compound": "Cc1cc(CCC(=O)OCCOCCOCCOC(=O)CCc2cc(C)c(O)c(C(C)(C)C)c2)cc(C(C)(C)C)c1O", "activity change, negative = cytotoxicity": "6.68%"},
      {"compound": "O=C(O)c1cc(Cl)cc(Cl)c1O", "activity change, negative = cytotoxicity": "7.68%"},
      {"compound": "COC(CC(C)CCCC(C)(C)O)OC", "note": "(stereo not given)", "activity change, negative = cytotoxicity": "5.03%"},
      {"compound": "O=C(O)c1cccc(C[C@@H]2COc3ccc(OCc4nc5cc(F)ccc5s4)cc3[C@@H]2O)c1", "activity change, negative = cytotoxicity": "16.2%"},
      {"compound": "CCCCCCCCCCCCCCCCCC(=O)OCC(CC)CCCC", "note": "(stereo not given)", "activity change, negative = cytotoxicity": "13%"},
      {"compound": "CC(=O)OCC(C)C", "activity change, negative = cytotoxicity": "-4.54%"},
      {"compound": "CC(C)c1ccc(C(=O)N=C(N)N)cc1S(C)(=O)=O", "activity change, negative = cytotoxicity": "-6.59% [at 42.5 µM]"},
      {"compound": "CC[C@H]1OC(=O)[C@H](C)[C@@H](O[C@H]2C[C@@](C)(OC)[C@@H](O)[C@H](C)O2)[C@H](C)[C@@H](O[C@@H]2O[C@H](C)C[C@H](N(C)C)[C@H]2O)[C@](C)(O)C[C@@H](C)CN(C)[C@H](C)[C@@H](O)[C@]1(C)O", "activity change, negative = cytotoxicity": "-7.44% [at 42.5 µM]"},
      {"compound": "CCCCOCCOC(=O)c1cccnc1", "activity change, negative = cytotoxicity": "-1.35% [at 42.5 µM]"},
      {"compound": "CC(C)C1CCC(C(=O)N[C@H](Cc2ccccc2)C(=O)O)CC1", "note": "(stereo not given in full)", "activity change, negative = cytotoxicity": "8.47% [at 42.5 µM]"},
      {"compound": "CCCCCCCC(=O)OCCCCCC", "activity change, negative = cytotoxicity": "0.0805%"},
      {"compound": "BrC(Br)C(Br)Br", "activity change, negative = cytotoxicity": "2.21%"},
      {"compound": "CC[C@H]1OC(=O)[C@H](C)[C@@H](O[C@H]2C[C@@](C)(OC)[C@@H](O)[C@H](C)O2)[C@H](C)[C@@H](O[C@@H]2O[C@H](C)C[C@H](N(C)C)[C@H]2O)[C@](C)(O)C[C@@H](C)C(=O)[C@H](C)[C@@H](O)[C@]1(C)O", "activity change, negative = cytotoxicity": "-12.4% [at 42.5 µM]"},
      {"compound": "C[C@@H]1[C@H](O)[C@@H](C)/C=C/C=C\\C=C\\C=C\\C=C\\C=C\\C=C\\[C@H](O[C@@H]2O[C@H](C)[C@@H](O)[C@H](N)[C@@H]2O)C[C@@H]2O[C@](O)(C[C@@H](O)C[C@@H](O)[C@H](O)CC[C@@H](O)C[C@@H](O)CC(=O)O[C@H]1C)C[C@H](O)[C@H]2C(=O)O", "note": "(stereo in doubt)", "activity change, negative = cytotoxicity": "-18.3%"},
      {"compound": "CC(C)OC(=O)c1ccccc1C(=O)OC(C)C", "activity change, negative = cytotoxicity": "-1.04%"},
      {"compound": "Nc1cccc2c(N)cccc12", "Potency": "24.3 µM (active)"},
      {"compound": "Nc1ccc(S(=O)(=O)NCc2ccccc2)cc1", "activity change, negative = cytotoxicity": "-16.5% [at 42.5 µM]"},
      {"compound": "CN1C(CSCC(F)(F)F)Nc2cc(Cl)c(S(N)(=O)=O)cc2S1(=O)=O", "note": "(stereo not given)", "activity change, negative = cytotoxicity": "5.05% [at 42.5 µM]"},
      {"compound": "CCC1CCC(CCC(=O)O)C1", "note": "(stereo not given)", "activity change, negative = cytotoxicity": "8.99%"},
      {"compound": "Cc1cccc2sc(N)nc12", "activity change, negative = cytotoxicity": "-1.22%"},
      {"compound": "C=C(C)c1ccccc1", "activity change, negative = cytotoxicity": "3.38%"},
      {"compound": "CSCC[C@H](NC(=O)[C@H](Cc1c[nH]c2ccccc12)NC(=O)CCNC(=O)OC(C)(C)C)C(=O)N[C@@H](CC(=O)O)C(=O)N[C@@H](Cc1ccccc1)C(N)=O", "activity change, negative = cytotoxicity": "-0.168% [at 42.5 µM]"},
      {"compound": "CC(=O)N[C@@H](Cc1ccc(O)cc1)C(=O)O", "activity change, negative = cytotoxicity": "0.605% [at 42.5 µM]"},
      {"compound": "CC(=O)OC(C)C[N+](C)(C)C", "note": "(stereo not given)", "activity change, negative = cytotoxicity": "0.0524% [at 42.5 µM]"},
      {"compound": "COc1ccc(CCN(C)CCCN2CCc3cc(OC)c(OC)cc3CC2=O)cc1OC", "activity change, negative = cytotoxicity": "-6.15% [at 42.5 µM]"},
      {"compound": "CCCCCCCC(=O)Oc1c(Br)cc(C#N)cc1Br", "activity change, negative = cytotoxicity": "6.38%"},
      {"compound": "CC(C)CC(O)CC(C)C", "activity change, negative = cytotoxicity": "-0.53%"},
      {"compound": "CC(=O)C(=O)CC(C)C", "activity change, negative = cytotoxicity": "5.82%"}
    ]}
  ]
}
